Our source for the normalised cell number values is PubChem BioAssay.

A short description of this assay: EMT-state selective cytotoxicity in co-culture – imaging, PC-3E GFP, TEM4-18 mCherry, primary screen (AID 1345086).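 Note: cells exposed to compound for 72 h before imaging.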 As to conditions: PC-3E GFP / TEM4-18 mCherry co-culture, imaging cell counts; measured here: mesenchymal TEM4-18 mCherry cell survival; at 1 µM.
The compound `C[C@@H]1[C@H](O)[C@@H](C)/C=C/C=C/CC/C=C/C=C/C=C/C=C/[C@H](OC2O[C@H](C)[C@@H](O)[C@H](N)[C@@H]2O)C[C@@H]2O[C@](O)(C[C@@H](O)[C@H](O)CC[C@@H](O)C[C@@H](O)C[C@@H](O)CC(=O)O[C@H]1C)C[C@H](O)[C@H]2C(=O)O` (stereo partly specified) returned a normalised cell number of 1.09.

Compound `CN(CCC(N)CC(=O)N[C@H]1C=CC(n2ccc(N)nc2=O)O[C@@H]1C(=O)O)C(=N)N` (stereo partly specified) came in with a normalised cell number of 0.93.

For `C[C@]12CC[C@H](O)C[C@H]1CCC1C2CC[C@]2(C)[C@@H](C3=CC(=O)OC3)[C@@H](O)C[C@]12O` (stereo partly specified), the normalised cell number came out at 0.35.

`C[C@H]1COc2c(N3CCNCC3)c(F)cc3c(=O)c(C(=O)O)cn1c23` had a normalised cell number of 1.06.

For `Cc1ncc(C[n+]2csc(CCO)c2C)c(=O)[nH]1`, the normalised cell number was 1.03.

In turn, `COc1cc2c(cc1OC)[C@@H]1C(=O)c3ccc4c(c3O[C@@H]1CO2)CC(C(C)C)O4` (stereo partly specified) registered a normalised cell number of 0.64.

The compound `C[N+]1(C)CCc2cc3c(cc2[C@H]1C1OC(=O)c2c1ccc1c2OCO1)OCO3` (stereo partly specified) yielded a normalised cell number of 1.18.

In the case of `C[C@@H]1C(=O)OC2[C@H](O)C34[C@@H]5OC(=O)[C@@]3(OC3OC(=O)[C@H](O)[C@@]34[C@H](C(C)(C)C)[C@H]5O)[C@]21O` (stereo partly specified), the normalised cell number is 0.93.

With `C[CH2][Hg+].O=C([O-])c1ccccc1[S-].[Na+]`, the normalised cell number was determined as 0.06.

Take `CC[C@H](C)/C=C(C)/C=C/C1=CC2=C(Cl)C(=O)[C@](C)(OC(C)=O)C(=O)C2=CO1`: the normalised cell number came to 0.96.

For the compound `O=C1NCC[C@@H]1O`, the normalised cell number was determined as 1.03.

In turn, `CCCN1CCC[C@@H]2Cc3[nH]ncc3C[C@H]21` showed a normalised cell number of 1.1.

In turn, `COc1cc2c(c3oc4cccc(O)c4c(=O)c13)[C@@H]1C=CO[C@@H]1O2` returned a normalised cell number of 0.98.

For the compound `Cc1cc(O)cc2oc(=O)c3c(O)cc(O)cc3c12`, the normalised cell number was 0.88.

Regarding `CN1C2CC(=O)CC1[C@H](O)C2` (stereo partly specified), the normalised cell number turned out to be 1.01.

`CC(=O)OC1CC[C@@]2(C)C(CCC3C2CC[C@]2(C)C(C4=CC(=O)OC4)C(OC(C)=O)CC32O)C1` (stereo partly specified) returned a normalised cell number of 0.03.

With `CC1OC(=O)[C@@H](C(C)C)NC(=O)C(C(C)C)OC(=O)[C@H](C(C)C)NC(=O)C(C)OC(=O)[C@@H](C(C)C)NC(=O)C(C(C)C)OC(=O)[C@H](C(C)C)NC(=O)C(C)OC(=O)[C@@H](C(C)C)NC(=O)C(C(C)C)OC(=O)[C@H](C(C)C)NC1=O` (stereo partly specified), the normalised cell number came to 0.29.

`COc1cc(=O)oc(/C=C/C=C/C=C/C(C)=C/[C@@]2(C)O[C@@H](C)[C@@](C)(O)[C@@H]2O)c1C`: the normalised cell number came to 0.85.

Turning to `C[C@]12C=CC(=O)C=C1CCC1C2CC[C@]2(C)C(=O)CCC12` (stereo partly specified), the normalised cell number is 1.12.

Turning to `CCSCCC(N)C(=O)O` (stereo unspecified), the normalised cell number worked out at 1.06.

Consider `CC(=O)O[C@H]1C(=O)[C@@]2(C)C([C@H](OC(=O)c3ccccc3)[C@]3(O)C[C@H](O)C(C)=C1C3(C)C)[C@]1(OC(C)=O)CO[C@@H]1C[C@@H]2O` (stereo partly specified), for which the normalised cell number turned out to be 0.9.

On to `c1ccc(S[C@@H]2OC3COC(c4ccccc4)OC3[C@H]3NC32)cc1` (stereo partly specified), for which the normalised cell number came out at 1.06.

Regarding `C/C1=C\[C@@H](C)C/C=C/[C@H]2[C@@H]3O[C@]3(C)[C@@H](C)[C@H]3[C@H](Cc4c[nH]c5ccccc45)NC(=O)[C@]32C(=O)/C=C/C(=O)[C@@H]1O`, the normalised cell number came out at 1.

Consider `CC(C)[C@@H]1CC[C@](O)(CCl)[C@@H]2C(=O)OCC(C(=O)O)=C[C@H]21`, for which the normalised cell number was 0.96.

`C=Cc1cc(OC)c2c(c1)c(=O)oc1c2cc(OC)c2c(O)ccc([C@@H]3O[C@@H](C)[C@H](OC(C)=O)[C@H](N(C)C)[C@H]3O)c21` had a normalised cell number of 0.31.

With `CN1C(=O)c2ccccc2NC(=O)[C@@H]1Cc1ccccc1`, the normalised cell number came out at 1.13.

In turn, `N#Cc1c(Cl)nc(NC2CC2)c2ccccc12` yielded a normalised cell number of 0.91.

The compound `C[N+]12CC[C@@]34c5ccccc5N5C(=O)CC6OCC=C(C1)[C@@H](CC32)[C@@H]6C54` (stereo partly specified) came in with a normalised cell number of 1.01.

As to `C[C@@H]1CC[C@@]2(OC1)OC1C(O)C3C4CC[C@H]5C[C@H](O[C@@H]6O[C@H](CO)[C@H](O[C@@H]7O[C@H](CO)[C@@H](O)[C@H](O[C@@H]8OC[C@@H](O)[C@H](O)[C@H]8O)[C@H]7O[C@@H]7O[C@H](CO)[C@H](O)[C@H](O[C@@H]8O[C@H](CO)[C@@H](O)[C@H](O)[C@H]8O)[C@H]7O)[C@H](O)[C@H]6O)[C@H](O)C[C@]5(C)C4CC[C@]3(C)C1[C@@H]2C` (stereo partly specified), the normalised cell number amounted to 0.76.

For the compound `C[C@@H]1CC[C@@]2(NC1)OC1CC3C4CC=C5C[C@@H](O)CC[C@]5(C)C4CC[C@]3(C)C1[C@@H]2C` (stereo partly specified), the normalised cell number amounted to 1.13.

For the compound `C[C@]12CCC3C(CC[C@H]4C[C@@H](O)CC[C@]34C)C1CCC2=O` (stereo partly specified), the normalised cell number turned out to be 1.19.
